Inconclusive results are not listed. Activity calls are given as the source filed them. How the source made its calls: active means hit-call score of the fitted dose curve at least 0.9, where 1 is the maximum; inconclusive means response in the unintended direction; inactive means score below 0.9.

The target in this test is human Phosphatase and Tensin Homolog (PTEN), PTEN (gene 5728) (UniProt P60484). As to the kind of experiment: NVS_ENZ_hPTEN: NovaScreen (NVS) Enzymatic Assay for human Phosphatase and Tensin Homolog (PTEN) (AID 2283203). Here is the method: NVS_ENZ_hPTEN is a biochemical, single-readout assay that uses extracted gene-proteins in a cell-free assay. Measurements were taken 1 hour after chemical dosing in a 384-well plate.NVS_ENZ_hPTEN is one of one assay component(s) measured or calculated from the NVS_ENZ_hPTEN assay. It is designed to make measurements of enzyme activity, a form of enzyme reporter, as detected with fluorescence intensity signals by Fluorescence and electrophoretic mobility shift technology.Data from the assay component NVS_ENZ_hPTEN was analyzed into 1 assay endpoint. This assay endpoint, NVS_ENZ_hPTEN, was analyzed in the positive analysis fitting direction relative to DMSO as the negative control and baseline of activity. Using a type of enzyme reporter, loss-of-signal activity can be used to understand changes in the enzymatic activity as they relate to the gene PTEN. Furthermore, this assay endpoint can be referred to as a primary readout, because this assay has produced multiple assay endpoints where this one serves a enzymatic activity function. To generalize the intended target to other relatable targets, this assay endpoint is annotated to the phosphatase intended target family, where the subfamily is dual-specific phosphatase.
human Phosphatase and Tensin Homolog (PTEN), PTEN (gene 5728), sequence (P60484 whole entry, looked up): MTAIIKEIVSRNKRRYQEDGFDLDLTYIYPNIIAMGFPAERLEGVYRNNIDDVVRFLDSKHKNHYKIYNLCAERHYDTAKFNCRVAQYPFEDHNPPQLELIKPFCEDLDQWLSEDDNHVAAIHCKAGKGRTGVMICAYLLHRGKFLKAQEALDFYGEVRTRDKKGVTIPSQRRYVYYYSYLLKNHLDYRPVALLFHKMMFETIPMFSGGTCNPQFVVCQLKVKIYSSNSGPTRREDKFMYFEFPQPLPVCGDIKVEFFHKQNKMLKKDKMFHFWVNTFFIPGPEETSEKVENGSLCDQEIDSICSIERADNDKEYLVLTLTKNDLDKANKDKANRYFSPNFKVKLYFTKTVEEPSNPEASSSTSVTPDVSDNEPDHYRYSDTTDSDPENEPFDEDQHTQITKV
Binding assays used specific radioligands (tritiated, iodinated) with non-radioactive competitive displacement ligands in agonist or antagonist protocols (as indicated) and various reference compounds and inhibitors to titrate specific binding to receptors and transporters. Most enzyme assays (CYPs, kinases, phosphatases, proteases, HDACs) used recombinant protein and specific substrates (fluorescence mostly, some colorimetric and radioactive) and inhibitors, followed by a biochemical separation of substrate and product. All assays for the biochemical HTS were initially run in duplicate at a single concentration (10 uM for CYP450 assays and 25 uM for all others). […] Each assay was run with positive and negative controls, and concurrent controls on every plate. The follow-up (secondary) screen tested active chemical-pairs in concentration series, as well as a few additional assays not tested in the primary screen, some selected negative inactives, and several cases re-run in the concentration series for confirmatory purposes.
As for `O=C(OCCCCCOC(=O)c1ccccc1)c1ccccc1`, the result was inactive. `CCCCCC1=CCCC1=O`: the AC50 is 16.3 µM (active). As for `CC(C)c1ccccc1N`, the AC50 is 12.4 µM (active). Regarding `C=C1CC[C@H]2O[C@]2(C)CC[C@@H]2[C@@H]1CC2(C)C`, the molecule was classed as inactive. For the molecule `COCCO`, the molecule was classed as inactive. As for `CCCCCCCCCC`, the molecule was classed as inactive. Same read-out and setting: the result for `CCCCCCCCc1ccc(Nc2ccc(CCCCCCCC)cc2)cc1` reads “inactive”. Turning to `CCc1c(C(=O)NN2CCCCC2)nn(-c2ccc(Cl)cc2Cl)c1-c1ccc(Br)cc1`, the result was inactive. For the molecule `O=C1OC2(c3cc(Br)c(O)c(Br)c3Oc3c2cc(Br)c(O)c3Br)c2c(Cl)c(Cl)c(Cl)c(Cl)c21`, the AC50 is 0.851 µM (active).

Consider `CCCCCCCCC(C)=O`, for which the call was inactive.

For the molecule `CSC(=O)c1cccc2nnsc12`, the molecule was classed as inactive. For the molecule `Cc1cccc2c1ccc1ccccc12`, the AC50 is 13.8 µM (active). On to `CO[Si](OC)(c1ccccc1)c1ccccc1`, for which the result was inactive. For the molecule `CCN(CC)CC`, the half-maximal activity concentration (AC50) was 3.58 µM (active). Regarding `CC(C)CCOCCC(C)C`, the call was inactive. `SCc1ccco1`: the AC50 is 25 µM (active). Take `CCc1cccc(C)c1N(C(=O)CS(=O)(=O)O)C(C)COC` (stereo not given): the result was inactive. Regarding `COCC(C)OCC(C)O` (stereo not given), the molecule was classed as inactive. `CN(C)C(=S)SC(=S)N(C)C`: the AC50 is 18.9 µM (active). As for `CCOC(=O)C(C)(C)Oc1ccc(Cl)cc1`, the result was inactive. Turning to `CC1CCC(C(C)(C)O)CC1` (stereo not given), the half-maximal activity concentration (AC50) was 1.56 µM (active). With `Cl/C=C\CCl`, the call was inactive. Same read-out and setting: the result for `CC(=O)OCC=C(C)CCC=C(C)CCC=C(C)C` reads “inactive”; that for `CN(C)c1ccc(N=NS(=O)(=O)O)cc1`, “inactive”. As to `CC/C=C\C/C=C\C/C=C\CCCCCCCC(=O)OC`, the half-maximal activity concentration (AC50) was 9.64 µM (active). `O=C=Nc1cccc2c(N=C=O)cccc12`: the outcome was inactive. Same read-out and setting: the result for `Cc1nc(-c2ccccn2)ncc1C(=O)Nn1cc(C)c2cc(F)ccc21` reads “inactive”; that for `C1CCC(SSC2CCCCC2)CC1`, “inactive”; that for `CC(C)c1cccc(C(C)C)c1N1C(=O)c2ccc(O)cc2C1=O`, “inactive”. As to `N#Cc1ccc(CC(=NNC(=O)Nc2ccc(OC(F)(F)F)cc2)c2cccc(C(F)(F)F)c2)cc1`, the result was inactive.

Regarding `O=C1C=CC(=O)O1`, the molecule was classed as inactive. The same measure, in the same setting: as for `CCNc1nc(NC(C)(C)C)nc(OC)n1`, the entry is “inactive”.

Regarding `NC(=O)N1C(=O)C(C(=O)c2cc(Cl)cs2)c2cc(F)c(Cl)cc21` (stereo not given), the half-maximal activity concentration (AC50) was 25 µM (active). For `O=S(=O)(O)c1ccc(N=Nc2c(O)ccc3cc(S(=O)(=O)O)ccc23)cc1`, the outcome was inactive. Still for that read-out and setting: as for `Nc1ccc(S(=O)(=O)Nc2nccs2)cc1`, the entry is “inactive”; as for `CC(C)CCCCCCc1ccc(O)cc1`, “inactive”. The same measure, in the same setting: the result for `COc1ccccc1C=O` reads “inactive”; that for `CCN(CCC#N)c1ccc(N=Nc2ccc([N+](=O)[O-])cc2)cc1`, “inactive”; that for `COc1cccc(OC)c1O`, “inactive”. On to `CCOC=C(C(=O)OCC)C(=O)OCC`, for which the call was inactive.

The record behind these values is PubChem BioAssay (EPA / NIEHS).
